# Active and inactive are the calls of the source. Unless noted, how the calls were made is not given here.
# Assays:
# [1] = anti-His antibody binders, primary screen, artefact control for SMM control protein annotation, biochemical, small-molecule microarray, 635 nm fluorescence (AID 1128); conditions: anti-His Alexa647 antibody binding, higher = more signal;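 further: score merges feature fluorescence with signal-to-noise for each printed compound spot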
# [2] = system: Human papillomavirus type 1a E7 protein (residues 1-88); experiment: HPV1a E7 small-molecule binders, primary screen, biochemical, small-molecule microarray, residues 1-88, 635 nm (AID 1129); conditions: small-molecule microarray binding, fluorescence 635 nm; higher = more signal
# [3] = target: Focal adhesion kinase 1 (Homo sapiens) (UniProt Q05397); experiment: small-molecule microarray binders of FAK, primary screen, biochemical, 635/667 nm fluorescence, BSA, DTT (AID 1130); conditions: PTK2 binding, 635 nm fluorescence, higher = more signal;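 further: composite of spot emission at 667 nm and signal to noise over triplicate slides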
# Sequence of Focal adhesion kinase 1 (Homo sapiens) (Q05397 whole entry, looked up): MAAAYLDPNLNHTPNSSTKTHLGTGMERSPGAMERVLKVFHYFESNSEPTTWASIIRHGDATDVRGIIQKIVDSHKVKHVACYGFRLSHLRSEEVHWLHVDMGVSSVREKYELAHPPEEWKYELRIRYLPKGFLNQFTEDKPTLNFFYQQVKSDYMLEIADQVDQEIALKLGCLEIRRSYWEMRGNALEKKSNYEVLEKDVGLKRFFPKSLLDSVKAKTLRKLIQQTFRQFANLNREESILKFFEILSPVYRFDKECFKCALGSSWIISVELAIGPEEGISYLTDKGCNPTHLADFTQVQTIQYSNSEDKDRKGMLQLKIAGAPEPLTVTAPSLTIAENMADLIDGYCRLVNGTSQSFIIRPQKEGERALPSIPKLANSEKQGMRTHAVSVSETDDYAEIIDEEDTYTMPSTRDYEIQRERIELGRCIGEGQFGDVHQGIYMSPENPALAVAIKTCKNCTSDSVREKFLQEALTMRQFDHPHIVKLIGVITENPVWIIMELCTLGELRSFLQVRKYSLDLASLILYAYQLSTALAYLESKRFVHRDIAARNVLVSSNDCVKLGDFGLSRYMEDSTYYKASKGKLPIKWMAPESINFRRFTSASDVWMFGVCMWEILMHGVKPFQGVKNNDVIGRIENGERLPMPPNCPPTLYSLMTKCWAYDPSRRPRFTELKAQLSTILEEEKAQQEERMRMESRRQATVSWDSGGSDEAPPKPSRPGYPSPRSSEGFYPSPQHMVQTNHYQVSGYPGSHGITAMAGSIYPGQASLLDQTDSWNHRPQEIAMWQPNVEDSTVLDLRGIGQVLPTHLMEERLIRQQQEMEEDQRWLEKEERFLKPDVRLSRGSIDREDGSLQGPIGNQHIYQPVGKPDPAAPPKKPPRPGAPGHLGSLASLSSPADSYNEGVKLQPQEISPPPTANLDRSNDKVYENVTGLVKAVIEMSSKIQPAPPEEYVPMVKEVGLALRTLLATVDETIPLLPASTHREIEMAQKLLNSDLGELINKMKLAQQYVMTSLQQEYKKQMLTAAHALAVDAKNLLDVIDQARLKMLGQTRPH
# [4] = system: Fibrinogen (Alexa647-labelled); experiment: fibrinogen binders on compound microarrays, profiling panel, artefact control for SMM control-protein annotation, biochemical, small-molecule microarray, 635/667 nm fluorescence (AID 1131); conditions: fibrinogen-A647 binding fluorescence, higher = more signal;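 further: z-score merges 667 nm fluorescence with per-spot signal-to-noise over triplicate slides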
# [5] = target: Follistatin (Homo sapiens) (UniProt P19883); experiment: follistatin binders on small-molecule microarrays, primary screen, biochemical, small-molecule microarray, 635/667 nm fluorescence (AID 1132); conditions: FST binding, 635 nm fluorescence, higher = more signal
# Sequence of Follistatin (Homo sapiens) (P19883 whole entry, looked up): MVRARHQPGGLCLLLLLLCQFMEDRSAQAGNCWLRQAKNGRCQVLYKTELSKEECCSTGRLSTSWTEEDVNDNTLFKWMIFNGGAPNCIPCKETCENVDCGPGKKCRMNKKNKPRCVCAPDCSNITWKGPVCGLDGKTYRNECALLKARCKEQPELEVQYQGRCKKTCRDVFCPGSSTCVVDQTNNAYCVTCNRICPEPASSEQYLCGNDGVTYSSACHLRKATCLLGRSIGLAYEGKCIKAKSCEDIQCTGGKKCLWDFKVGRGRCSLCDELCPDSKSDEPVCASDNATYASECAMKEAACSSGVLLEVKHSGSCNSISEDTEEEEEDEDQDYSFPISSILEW
# [6] = target: Fibroblast growth factor 2 (Homo sapiens) (UniProt P09038); experiment: FGF2 binders on small-molecule microarrays, primary screen, biochemical, small-molecule microarray, 635/667 nm fluorescence (AID 1133); conditions: small-molecule microarray binding, FGF2, fluorescence 635/667; higher = more signal
# Sequence of Fibroblast growth factor 2 (Homo sapiens) (P09038 whole entry, looked up): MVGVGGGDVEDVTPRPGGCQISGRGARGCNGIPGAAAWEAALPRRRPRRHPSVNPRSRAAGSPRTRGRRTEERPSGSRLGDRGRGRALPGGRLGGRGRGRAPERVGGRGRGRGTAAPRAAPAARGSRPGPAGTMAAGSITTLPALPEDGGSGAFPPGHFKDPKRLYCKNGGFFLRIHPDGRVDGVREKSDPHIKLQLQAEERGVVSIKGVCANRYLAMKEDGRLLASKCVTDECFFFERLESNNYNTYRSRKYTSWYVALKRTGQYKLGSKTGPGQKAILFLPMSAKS
# [7] = mitochondrial membrane potential change in A549 cells, profiling panel, cell-based, JC-1 fluorescence, basal, 24 h, 100 nL (AID 1138); conditions: higher = more signal;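 further: A549 lung adenocarcinoma cells under basal conditions with no added stimulus; test concentration not given here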
# [8] = system: Lefty1; experiment: Lefty1 binders on small-molecule microarrays, primary screen, biochemical, small-molecule microarray, 635/667 nm fluorescence (AID 1139); conditions: small-molecule microarray binding, fluorescence 635/667; higher = more signal
# [9] = system: wheat germ agglutinin (Triticum aestivum), Alexa647-labelled; experiment: wheat germ agglutinin binders on compound microarrays, profiling panel, artefact control for SMM control-protein annotation, biochemical, small-molecule microarray, 635/667 nm fluorescence (AID 1140); conditions: WGA-A647 binding, 635 nm fluorescence, higher = more signal;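 further: score merges 667 nm feature emission with signal to noise over triplicate slides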
# [10] = target: Luciferin 4-monooxygenase (Photinus pyralis) (UniProt P08659); experiment: firefly luciferase enzyme inhibitors, primary screen, biochemical, luminescence, purified enzyme, 2006 set (AID 1141); conditions: SteadyGlo luminescence, 30 min, higher = more signal, called active from +8 up or from −8 down;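 further: cell-free assay with purified firefly luciferase at 100 ng per well in PBS; test concentration not given here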
# Sequence of Luciferin 4-monooxygenase (Photinus pyralis) (P08659 whole entry, looked up): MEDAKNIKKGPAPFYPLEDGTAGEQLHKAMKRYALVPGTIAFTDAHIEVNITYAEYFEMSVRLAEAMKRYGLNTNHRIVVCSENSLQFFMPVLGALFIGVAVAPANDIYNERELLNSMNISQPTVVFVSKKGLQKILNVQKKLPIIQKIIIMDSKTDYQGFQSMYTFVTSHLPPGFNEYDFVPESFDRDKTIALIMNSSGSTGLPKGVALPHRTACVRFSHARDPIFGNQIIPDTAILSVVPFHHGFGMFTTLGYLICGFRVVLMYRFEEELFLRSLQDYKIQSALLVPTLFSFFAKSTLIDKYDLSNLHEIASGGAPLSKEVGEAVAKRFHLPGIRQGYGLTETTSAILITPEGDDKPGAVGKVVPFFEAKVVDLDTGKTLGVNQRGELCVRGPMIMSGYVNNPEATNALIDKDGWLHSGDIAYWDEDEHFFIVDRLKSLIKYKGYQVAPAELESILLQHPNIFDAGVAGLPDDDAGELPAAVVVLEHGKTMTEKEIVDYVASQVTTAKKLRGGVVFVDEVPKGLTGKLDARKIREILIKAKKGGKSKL
# [11] = system: Wnt5a (protein binding on small-molecule microarray); experiment: Wnt5a binders on small-molecule microarray, primary screen, biophysical, 635/667 nm fluorescence (AID 1142); conditions: 635 nm fluorescence, higher = more signal;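 further: fluorescence read at 667 nm with signal to noise per printed feature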
# [12] = cell viability in Huh7 cells, primary screen, cytotoxicity control for HCV replication inhibitor project, CellTiter-Glo luminescence, basal, 48 h (AID 1143); conditions: Huh7 HCV replicon, higher = more signal, called active from +8 up or from −8 down;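 further: Huh7 hepatoma cells carrying a hepatitis C replication reporter with no stimulus; test concentration not given here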
# [13] = P. aeruginosa biofilm formation inhibitors, primary screen, PAO1 strain, BacTiter-Glo luminescence, LB-PBS (AID 1144); conditions: 12 h, higher = more signal
# [14] = CREB reporter modulators without forskolin, primary screen, cell-based, PC12, CRE-LacZ reporter, unstimulated (AID 1145); conditions: no forskolin, luminescence, 4.5 h, higher = more signal, called active from +8 up or from −8 down
# [15] = CREB reporter modulators under forskolin, primary screen, cell-based, PC12, CRE-LacZ reporter, forskolin-stimulated (AID 1146); conditions: luminescence, 4.5 h, higher = more signal, called active from +8 up or from −8 down;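 further: PC12 cells with 6xCRE LacZ reporter stimulated by forskolin 10 µM; beta-galactosidase reporter signal reflecting CREB driven transcription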
# [16] = target: Streptavidin (Streptomyces avidinii) (UniProt P22629); experiment: streptavidin binders on small-molecule microarray, primary screen, artefact control for SMM compound annotation, biophysical, 635/667 nm fluorescence (AID 1147); conditions: streptavidin binding, higher = more signal;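 further: signal reflects streptavidin binding to arrayed compounds as a control protein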
# Sequence of Streptavidin (Streptomyces avidinii) (P22629 whole entry, looked up): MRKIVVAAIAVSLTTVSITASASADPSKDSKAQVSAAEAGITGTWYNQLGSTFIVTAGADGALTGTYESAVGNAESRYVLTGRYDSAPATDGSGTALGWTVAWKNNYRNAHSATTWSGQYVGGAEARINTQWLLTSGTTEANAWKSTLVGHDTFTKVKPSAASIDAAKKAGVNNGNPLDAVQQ
# [17] = small-molecule binders of probe aInhba, primary screen, biochemical, small-molecule microarray, 635/667 nm fluorescence (AID 1148); conditions: higher = more signal;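 further: score merges 667nm spot fluorescence with signal-to-noise for antibody binding to printed compounds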
# [18] = target: Torsin-1A (Homo sapiens) (UniProt O14656); experiment: torsin A binders from cell lysate, primary screen, small-molecule microarray, wild-type, 635/667 nm (AID 1149); conditions: COS7 hTOR1A-WT lysate, 635 nm fluorescence, higher = more signal
# Sequence of Torsin-1A (Homo sapiens) (O14656 whole entry, looked up): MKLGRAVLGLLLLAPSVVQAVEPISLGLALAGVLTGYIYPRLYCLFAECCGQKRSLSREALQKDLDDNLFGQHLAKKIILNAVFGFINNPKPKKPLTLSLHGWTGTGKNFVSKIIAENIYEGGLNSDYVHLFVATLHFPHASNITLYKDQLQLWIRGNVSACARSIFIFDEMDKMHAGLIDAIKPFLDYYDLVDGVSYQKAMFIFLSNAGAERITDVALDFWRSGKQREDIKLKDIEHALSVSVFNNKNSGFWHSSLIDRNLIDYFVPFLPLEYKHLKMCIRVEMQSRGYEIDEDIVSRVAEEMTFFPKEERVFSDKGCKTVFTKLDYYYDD
# [19] = target: Torsin-1A (Homo sapiens) (UniProt O14656); experiment: small-molecule binders of mutant TOR1A in lysate, primary screen, cell lysate, small-molecule microarray, COS7 lysate, 635/667 nm fluorescence (AID 1150); conditions: COS7 hTOR1A mutant lysate, 635 nm fluorescence, higher = more signal;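 further: score pools 667 nm emission and signal to noise measuring lysate protein binding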
# [20] = system: Sonic hedgehog protein (Shh); experiment: small-molecule binders of Shh protein, primary screen, biochemical, small-molecule microarray, 635/667 nm fluorescence (AID 1151); conditions: small-molecule microarray binding, 635 nm fluorescence; higher = more signal;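 further: Shh protein binding to compounds spotted on small-molecule microarray slides; score combines spot fluorescence intensity with signal-to-noise across triplicate slides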
smiles,measurement,setting,value
CC(C)(C)OC(=O)CC[C@]1(C(N)=O)N=C(c2ccc(OCCCO)cc2)O[C@H]1c1ccccc1CN=[N+]=[N-],composite z-score,[1],3.93
same,composite z-score,[2],1.15
same,composite z-score,[3],0.291
same,composite z-score,[4],0.878
same,composite z-score,[5],0.421
same,composite z-score,[6],1.44
same,z-score,[7],0.187
same,composite z-score,[8],-0.512
same,composite z-score,[9],0.668
same,z-score,[10],-4.65 (inactive)
same,composite z-score,[11],0.602
same,z-score,[12],0.268 (inactive)
same,z-score,[13],0.201 (inactive)
same,z-score,[14],1.04 (inactive)
same,z-score,[15],-0.671 (inactive)
same,composite z-score,[16],2
same,composite z-score,[17],0.355
same,composite z-score,[18],1.57
same,composite z-score,[19],1.1
same,composite z-score,[20],-0.336
COCCCNC(=O)[C@@]1(Sc2ccc(C)cc2)CC(=O)N(C2CCCCC2)[C@@H]1c1ccc(CO)cc1I,composite z-score,[1],1.74
same,composite z-score,[2],1.18
same,composite z-score,[3],0.737
same,composite z-score,[4],0.922
same,composite z-score,[5],1.09
same,composite z-score,[6],0.659
same,z-score,[7],0.816
same,composite z-score,[8],0.136
same,composite z-score,[9],0.814
same,z-score,[10],0.235 (inactive)
same,composite z-score,[11],0.0699
same,z-score,[12],-1.41 (inactive)
same,z-score,[13],0.134 (inactive)
same,z-score,[14],-0.258 (inactive)
same,z-score,[15],1.17 (inactive)
same,composite z-score,[16],0.404
same,composite z-score,[17],0.541
same,composite z-score,[18],0.0619
same,composite z-score,[19],0.401
same,composite z-score,[20],0.993
CCCCN1CC=CC23O[C@@H]4/C=C\CCC(C)OC(=O)C4[C@H]2C(=O)N(C(C)CO)[C@@H]3C1=O (stereo not given in full),composite z-score,[1],-0.0307
same,composite z-score,[2],-1.41
same,composite z-score,[3],0.578
same,composite z-score,[4],-0.526
same,composite z-score,[5],-0.16
same,composite z-score,[6],-0.379
same,z-score,[7],0.256
same,composite z-score,[8],-0.034
same,composite z-score,[9],-0.128
same,z-score,[10],-0.762 (inactive)
same,composite z-score,[11],-0.0151
same,z-score,[12],0.24 (inactive)
same,z-score,[13],-0.297 (inactive)
same,z-score,[14],-0.497 (inactive)
same,z-score,[15],-0.21 (inactive)
same,composite z-score,[16],-0.447
same,composite z-score,[17],-0.161
same,composite z-score,[18],-0.185
same,composite z-score,[19],-1.01
same,composite z-score,[20],-0.0387
NC(=O)N1C(=O)C2C(C1=O)C1C=C(CCCO)C2C(c2ccc(CN3CCCC3)cc2)N1Cc1cccc(OC(F)(F)F)c1 (stereo not given),composite z-score,[1],0.22
same,composite z-score,[2],0.429
same,composite z-score,[3],0.102
same,composite z-score,[4],0.33
same,composite z-score,[5],1.05
same,composite z-score,[6],0.532
same,z-score,[7],1.39
same,composite z-score,[8],1.38
same,composite z-score,[9],0.0168
same,z-score,[10],-0.84 (inactive)
same,composite z-score,[11],0.232
same,z-score,[12],-0.596 (inactive)
same,z-score,[13],0.963 (inactive)
same,z-score,[14],0.494 (inactive)
same,z-score,[15],-0.679 (inactive)
same,composite z-score,[16],-0.157
same,composite z-score,[17],-0.0736
same,composite z-score,[18],0.094
same,composite z-score,[19],0.462
same,composite z-score,[20],1.86
[N-]=[N+]=NCc1ccccc1C[C@@]1(C(=O)O)N=C(c2ccc(OCCCO)cc2)O[C@@H]1c1ccccc1CN=[N+]=[N-],composite z-score,[1],0.705
same,composite z-score,[2],1.17
same,composite z-score,[3],-0.0333
same,composite z-score,[4],0.989
same,composite z-score,[5],1.02
same,composite z-score,[6],0.679
same,z-score,[7],-0.253
same,composite z-score,[8],0.594
same,composite z-score,[9],0.51
same,z-score,[10],-0.593 (inactive)
same,composite z-score,[11],0.561
same,z-score,[12],-1.96 (inactive)
same,z-score,[13],-0.595 (inactive)
same,z-score,[14],-0.996 (inactive)
same,z-score,[15],-1.4 (inactive)
same,composite z-score,[16],0.465
same,composite z-score,[17],0.353
same,composite z-score,[18],1.28
same,composite z-score,[19],0.171
same,composite z-score,[20],0.447
C[N+](C)(C)CCCCCCNC(=O)[C@H]1C[C@H]2C(=O)NCC(=O)N2[C@H]1c1cccc(OCCO)c1,composite z-score,[1],3.03
same,composite z-score,[2],0.283
same,composite z-score,[3],-0.27
same,composite z-score,[4],0.0104
same,composite z-score,[5],1.13
same,composite z-score,[6],1.63
same,z-score,[7],-0.883
same,composite z-score,[8],1.6
same,composite z-score,[9],0.273
same,z-score,[10],-0.0987 (inactive)
same,composite z-score,[11],-0.196
same,z-score,[12],-0.103 (inactive)
same,z-score,[13],0.052 (inactive)
same,z-score,[14],-0.675 (inactive)
same,z-score,[15],-0.487 (inactive)
same,composite z-score,[16],-0.518
same,composite z-score,[17],-0.14
same,composite z-score,[18],1.1
same,composite z-score,[19],0.781
same,composite z-score,[20],2.17
COCCOC(=O)N1C(=O)[C@@]2(c3cc(C#Cc4ccc(OC)cc4)ccc31)[C@H](C(=O)Nc1nc3ccccc3s1)[C@H]1C(=O)O[C@H](c3ccccc3)[C@H](c3ccccc3)N1[C@@H]2c1ccccc1OCCO,composite z-score,[1],0.484
same,composite z-score,[2],1.05
same,composite z-score,[3],0.0699
same,composite z-score,[4],0.922
same,composite z-score,[5],1.32
same,composite z-score,[6],1.04
same,z-score,[7],-1.75
same,composite z-score,[8],0.973
same,composite z-score,[9],0.883
same,z-score,[10],-1.76 (inactive)
same,composite z-score,[11],0.0516
same,z-score,[12],-4.28 (inactive)
same,z-score,[13],-1.6 (inactive)
same,z-score,[14],-1.7 (inactive)
same,z-score,[15],-1.44 (inactive)
same,composite z-score,[16],0.299
same,composite z-score,[17],-0.0566
same,composite z-score,[18],0.245
same,composite z-score,[19],0.243
same,composite z-score,[20],1.34
CCCCC(=C=CC[C@@H](O)c1cccc(OCCO)c1)C[C@@H](O)COCc1ccccc1,composite z-score,[1],0.457
same,composite z-score,[2],-0.122
same,composite z-score,[3],0.116
same,composite z-score,[4],0.982
same,composite z-score,[5],-0.211
same,composite z-score,[6],-0.178
same,z-score,[7],0.732
same,composite z-score,[8],-0.0843
same,composite z-score,[9],0.498
same,z-score,[10],-1.88 (inactive)
same,composite z-score,[11],-0.225
same,z-score,[12],-2.51 (inactive)
same,z-score,[13],-0.279 (inactive)
same,z-score,[14],6.81 (inactive)
same,z-score,[15],-0.731 (inactive)
same,composite z-score,[16],-0.577
same,composite z-score,[17],-0.05
same,composite z-score,[18],-0.387
same,composite z-score,[19],-0.444
same,composite z-score,[20],0.362
COC(=O)C1(CC(C)C)C=C2C(=C(C(C)C)C(=O)C2C)CN1 (stereo not given),composite z-score,[1],0.928
same,composite z-score,[2],-1.05
same,composite z-score,[3],0.208
same,composite z-score,[4],-0.653
same,composite z-score,[5],-1.04
same,composite z-score,[6],-0.688
same,z-score,[7],0.44
same,composite z-score,[8],-0.746
same,composite z-score,[9],0.323
same,z-score,[10],1.66 (inactive)
same,composite z-score,[11],-0.187
same,z-score,[12],0.254 (inactive)
same,z-score,[13],0.825 (inactive)
same,z-score,[14],1.34 (inactive)
same,z-score,[15],-0.872 (inactive)
same,composite z-score,[16],-0.469
same,composite z-score,[17],-0.0791
same,composite z-score,[18],-0.742
same,composite z-score,[19],-0.15
same,composite z-score,[20],-0.702
